Laboratory results reported in publication doi:10.1101/2024.03.05.583629.

target: pT7_6His-AlfaTag-ZIF268 (human, UniProt P18146 335-423); assay: PADIT-seq; conditions: dsDNA, one strand shown

| Sequence | binding signal |
| --- | --- |
| CTCGAGGATATCAAGATCTGGCCTCGGCGCGTCGGCGGGAACCTCTAGCTAGCCGACTCACTATAGGGATAATCGCCCTGAGCAAAGACC | 0.627 ± 0.116 log2FC |
| CTCGAGGATATCAAGATCTGGCCTCGGCCGCGGCCGCGGAACCTCTAGCTAGCCGACTCACTATAGGGATAATCGCCCTGAGCAAAGACC | 0.0714 ± 0.102 log2FC |
| CTCGAGGATATCAAGATCTGGCCTCGGCCGCCCAAGTGGAACCTCTAGCTAGCCGACTCACTATAGGGATAATCGCCCTGAGCAAAGACC | 0.0066 ± 0.0917 log2FC |
| CTCGAGGATATCAAGATCTGGCCTCGGCGCGTGGTGAGGAACCTCTAGCTAGCCGACTCACTATAGGGATAATCGCCCTGAGCAAAGACC | 0.258 ± 0.102 log2FC |
| CTCGAGGATATCAAGATCTGGCCTCGGCGCGTGGTCGGGAACCTCTAGCTAGCCGACTCACTATAGGGATAATCGCCCTGAGCAAAGACC | 0.471 ± 0.1 log2FC |
| CTCGAGGATATCAAGATCTGGCCTCGGCGCGTGGTTTGGAACCTCTAGCTAGCCGACTCACTATAGGGATAATCGCCCTGAGCAAAGACC | 0.236 ± 0.101 log2FC |
| CTCGAGGATATCAAGATCTGGCCTCGGCGCGTGGCTCGGAACCTCTAGCTAGCCGACTCACTATAGGGATAATCGCCCTGAGCAAAGACC | 0.122 ± 0.1 log2FC |
| CTCGAGGATATCAAGATCTGGCCTCGGCGCGCGGGCGGGAACCTCTAGCTAGCCGACTCACTATAGGGATAATCGCCCTGAGCAAAGACC | 1.18 ± 0.1 log2FC |
| CTCGAGGATATCAAGATCTGGCCTCGGCGCGTGGTCTGGAACCTCTAGCTAGCCGACTCACTATAGGGATAATCGCCCTGAGCAAAGACC | 0.117 ± 0.101 log2FC |
| CTCGAGGATATCAAGATCTGGCCTCGGCGCGTGGACGGGAACCTCTAGCTAGCCGACTCACTATAGGGATAATCGCCCTGAGCAAAGACC | 0.177 ± 0.113 log2FC |
| CTCGAGGATATCAAGATCTGGCCTCGGCCGCCCACCGGGAACCTCTAGCTAGCCGACTCACTATAGGGATAATCGCCCTGAGCAAAGACC | 0.114 ± 0.0972 log2FC |
| CTCGAGGATATCAAGATCTGGCCTCGGCGCGTCAGCGGGAACCTCTAGCTAGCCGACTCACTATAGGGATAATCGCCCTGAGCAAAGACC | 0.0878 ± 0.104 log2FC |
| CTCGAGGATATCAAGATCTGGCCTCGGCGTGTGGGCGGGAACCTCTAGCTAGCCGACTCACTATAGGGATAATCGCCCTGAGCAAAGACC | 3.29 ± 0.0753 log2FC |
| CTCGAGGATATCAAGATCTGGCCTCGGCGCGGCGGCGGGAACCTCTAGCTAGCCGACTCACTATAGGGATAATCGCCCTGAGCAAAGACC | 0.141 ± 0.11 log2FC |
| CTCGAGGATATCAAGATCTGGCCTCGGCCGGTGGGCGGGAACCTCTAGCTAGCCGACTCACTATAGGGATAATCGCCCTGAGCAAAGACC | 1.3 ± 0.0687 log2FC |
| CTCGAGGATATCAAGATCTGGCCTCGGCCGCCCGCGCGGAACCTCTAGCTAGCCGACTCACTATAGGGATAATCGCCCTGAGCAAAGACC | 0.122 ± 0.126 log2FC |
| CTCGAGGATATCAAGATCTGGCCTCGGCGCGTGGTGCGGAACCTCTAGCTAGCCGACTCACTATAGGGATAATCGCCCTGAGCAAAGACC | 0.41 ± 0.0906 log2FC |
| CTCGAGGATATCAAGATCTGGCCTCGGCATGTGGGCGGGAACCTCTAGCTAGCCGACTCACTATAGGGATAATCGCCCTGAGCAAAGACC | 2.94 ± 0.0778 log2FC |
| CTCGAGGATATCAAGATCTGGCCTCGGCGCGTGGTCAGGAACCTCTAGCTAGCCGACTCACTATAGGGATAATCGCCCTGAGCAAAGACC | 0.198 ± 0.102 log2FC |
| CTCGAGGATATCAAGATCTGGCCTCGGCCAGTGGGCGGGAACCTCTAGCTAGCCGACTCACTATAGGGATAATCGCCCTGAGCAAAGACC | 1.87 ± 0.0948 log2FC |
| CTCGAGGATATCAAGATCTGGCCTCGGCGATTGGGCGGGAACCTCTAGCTAGCCGACTCACTATAGGGATAATCGCCCTGAGCAAAGACC | 0.0131 ± 0.0888 log2FC |
| CTCGAGGATATCAAGATCTGGCCTCGGCTTGCCACGCGGAACCTCTAGCTAGCCGACTCACTATAGGGATAATCGCCCTGAGCAAAGACC | 0.107 ± 0.166 log2FC |
| CTCGAGGATATCAAGATCTGGCCTCGGCGCGCCCGCGGGAACCTCTAGCTAGCCGACTCACTATAGGGATAATCGCCCTGAGCAAAGACC | 0.783 ± 0.131 log2FC |
| CTCGAGGATATCAAGATCTGGCCTCGGCCGCCCACATGGAACCTCTAGCTAGCCGACTCACTATAGGGATAATCGCCCTGAGCAAAGACC | 1.03 ± 0.0882 log2FC |
| CTCGAGGATATCAAGATCTGGCCTCGGCGCGTGGATGGGAACCTCTAGCTAGCCGACTCACTATAGGGATAATCGCCCTGAGCAAAGACC | 0.000457 ± 0.106 log2FC |
| CTCGAGGATATCAAGATCTGGCCTCGGCCGCCCAAAAGGAACCTCTAGCTAGCCGACTCACTATAGGGATAATCGCCCTGAGCAAAGACC | 0.0465 ± 0.0996 log2FC |
